Values joined by “and” are separate entries in the source; they are usually repeats but may differ in a detail not shown here. Identical values can stand only once. Results filed as inconclusive are left out. Where a call stands in place of a potency, no number is given. Where a structure was tested more than once in an assay, its records may differ in their call. Active and inactive are the calls of the source. Unless noted, calls follow the shape of the dose curve; as a rule, active = well fitted curve in the direction sought with a large enough effect in the repeat runs; inconclusive = weak or mixed curves; inactive = no such curve, though single readings can be large; an effect the other way counts as inactive or inconclusive.
How the values were obtained:
[1] = target: Peroxisome proliferator-activated receptor delta (Homo sapiens) (UniProt Q03181); assay: qHTS assay to identify small molecule agonists of the peroxisome proliferator-activated receptor delta (PPARd) signaling pathway (AID 743212; calls by dose curve)
Procedure, shortened: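 Steps: seed PPARd-bla HEK293H cells; incubate 5 h, 37 C, 5% CO2; add compounds in DMSO; incubate, 37 C; add LiveBLAzer B/G FRET substrate; hold 2 h at room temperature; measure fluorescence.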

[2] = target: Bile acid receptor (Homo sapiens) (UniProt Q96RI1); assay: qHTS assay to identify small molecule antagonists of the farnesoid-X-receptor (FXR) signaling pathway (AID 743217; active = well fitted inhibition curve with a large enough effect in the signal ratio in the repeat runs, not every such curve was filed as active; the % refers to the signal ratio)
Procedure, shortened: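 Read-out: beta-lactamase FRET fluorescence (LiveBLAzer B/G substrate, 2 h, room temperature) in GeneBLAzer FXR-UAS-bla HEK 293T cells. Compounds were co-dosed with 50 uM chenodeoxycholic acid (final) and incubated 16 h at 37 °C.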

[3] = target: Bile acid receptor (Homo sapiens) (UniProt Q96RI1); assay: qHTS assay to identify small molecule agonists of the farnesoid-X-receptor (FXR) signaling pathway (AID 743220; active = well fitted activation curve with a large enough effect in the signal ratio in the repeat runs, not every such curve was filed as active; the % refers to the signal ratio)
Procedure, shortened: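 FXR-UAS-bla HEK 293T cells carrying a UAS-driven beta-lactamase reporter were plated for 5 h at 37C/5% CO2, then exposed to DMSO-dissolved Tox21 10K compounds for 16 h at 37C. A LiveBLAzer B/G FRET substrate was loaded for 2 h at room temperature before fluorescence reading.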

[4] = qHTS assay to identify small molecule antagonists of the farnesoid-X-receptor (FXR) signaling pathway - cell viability counter screen (AID 743221; active = well fitted cell-killing curve with a large enough effect in the repeat runs, not every such curve was filed as active; also: nearly all actives have a fitted effect of over 50% in size; also: potency is read from the fitted curve at half-maximal effect)
Procedure, shortened: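 Multiplexed counter screen: viability of FXR-bla HEK 293T cells under agonist stimulation by chenodeoxycholic acid (50 uM, final) and test compound for 16 h at 37 C, measured by CellTiter-Glo luminescence in the reporter wells.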

[5] = target: Vitamin D3 receptor (Homo sapiens) (UniProt P11473); assay: qHTS assay to identify small molecule agonists of the vitamin D receptor (VDR) signaling pathway (AID 743222; calls by dose curve)
Procedure, shortened: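 Beta-lactamase reporter readout (LiveBLAzer B/G FRET, 2 h RT) in VDR-bla cells after 16 h compound treatment at 37C, 5% CO2; cells pre-incubated 4 h before pin transfer of DMSO solutions.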

[6] = qHTS assay to identify small molecule agonists of the vitamin D receptor (VDR) signaling pathway - cell viability counter screen (AID 743224); also: nearly all actives have a fitted effect of over 50% in size; also: potency is read from the fitted curve at half-maximal effect
Procedure, shortened: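 Cytotoxicity counter screen: VDR-bla cells, 16 h compound exposure at 37C, 5% CO2; CellTiter-Glo luminescence, 30 min RT, same wells as bla read.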

[7] = qHTS assay to identify small molecule antagonists of the vitamin D receptor (VDR) signaling pathway - cell viability counter screen (AID 743225); also: nearly all actives have a fitted effect of over 50% in size; also: potency is read from the fitted curve at half-maximal effect
Procedure, shortened: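 HEK293T VDR-bla; cpd + 1a,25-(OH)2D3 3 nM final, 16 h 37C/5% CO2; B/G FRET substrate 2 h RT; then CellTiter-Glo 30 min RT, luminescence.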

[8] = qHTS assay to identify small molecule agonists of the endoplasmic reticulum stress response signaling pathway (AID 1159516; active = well fitted activation curve with a large enough effect in the signal ratio in the repeat runs, not every such curve was filed as active; the % refers to the signal ratio)
Procedure, shortened: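 HeLa ESRE-bla reporter line; cpd 5 h, 37 C/5% CO2; LiveBLAzer B/G FRET substrate 2 h RT; ex 405, em 460/530 nm.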

[9] = qHTS assay to identify small molecule antagonists of the retinoid-related orphan receptor gamma (ROR-gamma) signaling pathway - cell viability counter screen (AID 1159520); also: nearly all actives have a fitted effect of over 50% in size; also: potency is read from the fitted curve at half-maximal effect
Procedure, shortened: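 Cytotoxicity was read from cellular ATP (CellTiter-Glo luminescence) after 16 hr at 37 C with 1 uM doxycycline induction. The inducer was added 2 hr after compound transfer to Tet-on ROR gamma CHO cells.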

[10] = qHTS assay to identify small molecule agonists of the AP-1 signaling pathway - cell viability counter screen (AID 1159525; calls by dose curve; also: nearly all actives have a fitted effect of over 55% in size; also: potency is read from the fitted curve at half-maximal effect)
Procedure, shortened: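 Intracellular ATP by Cell Titer Glo luminescence (30 min, RT) in the same ME-180 AP-1-bla wells after the 5 h compound exposure at 37 °C. Normalised to tetra n-octyl ammonium bromide and DMSO controls.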

[11] = qHTS assay to identify small molecule antagonists of the peroxisome proliferator-activated receptor delta (PPARd) signaling pathway - cell viability counter screen (AID 743213); also: nearly all actives have a fitted effect of over 50% in size; also: potency is read from the fitted curve at half-maximal effect
Procedure, shortened: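 HEK293H PPARd UAS-bla cells, 5 h pre-incubation, compound + L165041 300 nM final, 17 h 37 C; B/G FRET substrate 2 h RT; then CellTiter-Glo 30 min RT, luminescence.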

[12] = qHTS assay to identify small molecule agonists of the endoplasmic reticulum stress response signaling pathway - cell viability counter screen (AID 1159517; calls by dose curve; also: nearly all actives have a fitted effect of over 50% in size; also: potency is read from the fitted curve at half-maximal effect)
Procedure, shortened: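 After overnight attachment, ESRE-bla HeLa cells were treated with Tox21 library compounds for 5 hr. CellTiter-Glo luminescence, read 30 min post-addition at room temperature, reported viability.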

[13] = target: Nuclear receptor ROR-gamma (Homo sapiens) (UniProt P51449); assay: qHTS assay to identify small molecule antagonists of the retinoid-related orphan receptor gamma (ROR-gamma) signaling pathway (AID 1159521; also: nearly all actives have a fitted effect of over 50% in size; also: potency is read from the fitted curve at half-maximal effect)
Procedure, shortened: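 Cells were plated, rested 4 h at 37 C, exposed to compounds for 2 h, then given 1 uM final doxycycline hyclate to induce RORγ expression. After 16 h, ONE-Glo luminescence from the ROR response element reporter was measured.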

[14] = qHTS assay to identify small molecule agonists of the RXR signaling pathway - cell viability counter screen (AID 1159529); also: nearly all actives have a fitted effect of over 50% in size; also: potency is read from the fitted curve at half-maximal effect
Procedure, shortened: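 Steps: seed RXR-alpha-UAS-bla HEK 293T cells in assay medium containing 2% charcoal-stripped FBS; incubate 5 hr; add compounds in DMSO; incubate 16 hr at 37 C; after the bla read, add CellTiter-Glo and read luminescence at 30 min.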

[15] = qHTS assay to identify small molecule agonists of the AP-1 signaling pathway (AID 1159526; calls by dose curve)
[16] = target: Peroxisome proliferator-activated receptor delta (Homo sapiens) (UniProt Q03181); assay: qHTS assay to identify small molecule antagonists of the peroxisome proliferator-activated receptor delta (PPARd) signaling pathway (AID 743215; active = well fitted inhibition curve with a large enough effect in the signal ratio in the repeat runs, not every such curve was filed as active; the % refers to the signal ratio;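 also: cells stimulated with agonist L165041 at 300 nM final during compound exposure; series mostly up to about 62 µM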)
Procedure, shortened: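 HEK293H GeneBLAzer PPARd UAS-bla reporter cells; cpd + L165041 300 nM final, 17 h 37 C; LiveBLAzer B/G FRET substrate 2 h RT; fluorescence intensity read-out. Antagonist mode.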

[17] = target: Retinoic acid receptor RXR-alpha (Homo sapiens) (UniProt P19793); assay: qHTS assay to identify small molecule agonists of the RXR signaling pathway (AID 1159527; calls by dose curve; also: nearly all actives have a fitted effect of over 35% in size)
Procedure, shortened: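 Cells plated at 2,000/well, rested 5 hr at 37 C, pin-dosed with DMSO compound solutions, incubated 16 hr, then loaded with B/G FRET substrate for 2 hr at RT before dual-emission fluorescence reading.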

[18] = qHTS assay to identify small molecule agonists of the farnesoid-X-receptor (FXR) signaling pathway - cell viability counter screen (AID 743218); also: nearly all actives have a fitted effect of over 45% in size; also: potency is read from the fitted curve at half-maximal effect
Procedure, shortened: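 Luminescence from CellTiter-Glo, read after 30 min at RT, reports viability of GeneBLAzer FXR-UAS-bla HEK 293T cells treated 16 h with compounds in the wells used for the beta-lactamase reporter.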

[19] = target: Vitamin D3 receptor (Homo sapiens) (UniProt P11473); assay: qHTS assay to identify small molecule antagonists of the vitamin D receptor (VDR) signaling pathway (AID 743223; active = well fitted inhibition curve with a large enough effect in the signal ratio in the repeat runs, not every such curve was filed as active; the % refers to the signal ratio)
Procedure, shortened: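 Cells carrying a VDR-driven beta-lactamase reporter (VDR-bla) were co-treated with compound and 3 nM final 1alpha,25-dihydroxyvitamin D3 for 16 h at 37C; reporter activity was measured as FRET substrate fluorescence after 2 h at room temperature.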

Retinoic acid receptor RXR-alpha (Homo sapiens), sequence (P19793 whole entry, looked up): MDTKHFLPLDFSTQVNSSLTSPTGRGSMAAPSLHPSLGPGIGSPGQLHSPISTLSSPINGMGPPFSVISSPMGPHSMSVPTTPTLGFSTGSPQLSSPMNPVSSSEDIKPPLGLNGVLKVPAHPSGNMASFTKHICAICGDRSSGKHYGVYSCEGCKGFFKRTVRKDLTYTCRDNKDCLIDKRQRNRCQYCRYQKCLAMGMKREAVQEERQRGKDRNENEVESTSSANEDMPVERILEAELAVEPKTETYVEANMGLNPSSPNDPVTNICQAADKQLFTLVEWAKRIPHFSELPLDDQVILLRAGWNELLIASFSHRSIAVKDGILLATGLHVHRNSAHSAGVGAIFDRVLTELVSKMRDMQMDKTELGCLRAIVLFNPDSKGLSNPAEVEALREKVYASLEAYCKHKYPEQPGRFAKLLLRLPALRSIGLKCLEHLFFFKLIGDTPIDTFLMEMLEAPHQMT
Vitamin D3 receptor (Homo sapiens), sequence (P11473 whole entry, looked up): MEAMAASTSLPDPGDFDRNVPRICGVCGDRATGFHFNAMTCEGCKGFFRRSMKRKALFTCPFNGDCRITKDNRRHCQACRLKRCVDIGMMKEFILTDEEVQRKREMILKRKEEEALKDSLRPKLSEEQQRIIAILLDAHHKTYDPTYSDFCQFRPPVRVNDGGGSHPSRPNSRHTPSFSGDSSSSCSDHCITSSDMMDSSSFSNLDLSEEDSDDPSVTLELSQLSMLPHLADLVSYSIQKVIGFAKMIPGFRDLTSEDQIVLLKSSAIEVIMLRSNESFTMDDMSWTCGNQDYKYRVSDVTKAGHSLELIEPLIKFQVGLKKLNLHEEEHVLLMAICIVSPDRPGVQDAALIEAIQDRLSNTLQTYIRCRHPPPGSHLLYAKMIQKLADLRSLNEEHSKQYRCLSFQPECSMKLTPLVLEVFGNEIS
Bile acid receptor (Homo sapiens), sequence (Q96RI1 whole entry, looked up): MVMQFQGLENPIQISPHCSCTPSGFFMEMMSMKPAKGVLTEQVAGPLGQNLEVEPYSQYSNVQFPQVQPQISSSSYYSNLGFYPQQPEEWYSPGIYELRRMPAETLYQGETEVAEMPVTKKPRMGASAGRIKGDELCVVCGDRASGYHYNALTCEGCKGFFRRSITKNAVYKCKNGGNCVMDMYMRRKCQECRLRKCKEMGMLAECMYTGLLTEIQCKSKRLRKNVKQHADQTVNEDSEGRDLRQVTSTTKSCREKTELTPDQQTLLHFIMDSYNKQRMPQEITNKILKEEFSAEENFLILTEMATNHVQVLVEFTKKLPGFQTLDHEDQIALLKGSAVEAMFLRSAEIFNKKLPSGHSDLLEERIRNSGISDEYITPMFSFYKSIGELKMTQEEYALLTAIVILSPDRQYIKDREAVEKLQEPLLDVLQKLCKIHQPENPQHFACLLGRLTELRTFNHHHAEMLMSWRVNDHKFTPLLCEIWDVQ
Peroxisome proliferator-activated receptor delta (Homo sapiens), sequence (Q03181 whole entry, looked up): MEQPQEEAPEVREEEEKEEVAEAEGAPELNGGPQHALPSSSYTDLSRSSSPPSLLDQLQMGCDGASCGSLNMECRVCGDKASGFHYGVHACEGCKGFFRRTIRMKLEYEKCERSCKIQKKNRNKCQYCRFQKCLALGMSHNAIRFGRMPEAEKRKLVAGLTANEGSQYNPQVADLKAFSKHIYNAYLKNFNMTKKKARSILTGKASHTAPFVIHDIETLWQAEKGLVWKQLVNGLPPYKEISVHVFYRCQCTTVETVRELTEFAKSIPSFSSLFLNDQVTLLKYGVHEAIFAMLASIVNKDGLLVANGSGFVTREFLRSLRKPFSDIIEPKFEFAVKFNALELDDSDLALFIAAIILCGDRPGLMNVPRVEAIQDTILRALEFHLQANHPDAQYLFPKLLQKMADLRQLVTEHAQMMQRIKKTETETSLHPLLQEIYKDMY

| Compound | Potency [1] | Potency [2] | outcome [3] | Potency [4] | Potency [5] | Potency [6] | Potency [7] | Potency [8] | Potency [9] | Potency [10] | Potency [11] | Potency [12] | Potency [13] | Potency [14] | Potency [15] | Potency [16] | outcome [17] | Potency [18] | Potency [19] |
| --- | --- | --- | --- | --- | --- | --- | --- | --- | --- | --- | --- | --- | --- | --- | --- | --- | --- | --- | --- |
| COc1cccc(C(=O)CCN[C@@H](C)[C@H](O)c2ccccc2)c1 | inactive | inactive | inactive | inactive | inactive | 33.5 µM (active) | inactive | inactive | inactive | inactive | – | – | – | – | – | – | – | – | – |
| CN(C)[C@@H]1C(=O)C(C(N)=O)=C(O)[C@@]2(O)C(=O)C3=C(O)c4c(O)ccc(Cl)c4[C@@](C)(O)[C@H]3C[C@@H]12 | – | – | inactive | inactive | – | inactive | inactive | – | inactive | inactive | inactive | inactive | 49.6 µM (active) | inactive | – | – | – | – | – |
| O=[N+]([O-])c1ccc(Oc2ccc(C(F)(F)F)cc2[N+](=O)[O-])cc1 | inactive | inactive | inactive | inactive | inactive | inactive | inactive | inactive | – | inactive | inactive | inactive | inactive | inactive | inactive | – | – | – | – |
| Cc1cc(SCc2sc(-c3ccc(C(F)(F)F)c(F)c3)nc2C)ccc1OCC(=O)O | – | – | – | inactive | – | 49 µM (active) | 21.9 µM (active) | inactive | inactive | inactive | 12.3 µM (active) | – | inactive | 19.5 µM (active) | – | – | – | – | – |
| C[C@]12CC[C@H]3[C@@H](CCC4=CC(=O)CC[C@@]43C)[C@@H]1CC[C@@H]2O | – | – | – | inactive | – | – | inactive | inactive | – | inactive | inactive | inactive | – | inactive | – | – | – | – | – |
| CC(Cc1ccc(C(C)(C)C)cc1)CN1C[C@@H](C)O[C@@H](C)C1 (some centres undefined) | inactive | inactive | inactive | inactive | – | – | inactive | – | inactive | inactive | inactive | inactive | inactive | inactive | inactive | inactive | inactive | – | – |
| Nc1ccccc1C(=O)Oc1ccc2ccccc2c1 | – | inactive | inactive | inactive | – | – | inactive | inactive | – | – | inactive | 43.6 µM (active) | inactive | – | – | – | – | inactive | – |
| BrCBr | inactive | – | – | inactive | inactive | inactive | inactive | inactive | – | inactive | inactive | inactive | – | inactive | inactive | inactive | inactive | inactive | inactive |
| CC(C)(C)C(O)/C(=C\c1ccc(Cl)cc1Cl)n1cncn1 (centres undefined) | inactive | – | inactive | – | – | 59.3 µM (active) | 52.8 µM (active) | inactive | – | – | – | inactive | 41.6 µM (active) | – | – | – | – | – | – |
| COc1ccc(N)cc1N | inactive | – | – | inactive | inactive | – | inactive | inactive | – | 50.5 µM (active) and inactive | – | inactive | 7.08 µM (active) and 14.7 µM (active) | – | – | – | inactive | – | – |
| CC(C)(C)c1ccc(CSc2cnn(C(C)(C)C)c(=O)c2Cl)cc1 | – | – | – | inactive | – | – | – | inactive | – | inactive | – | inactive | – | – | inactive | – | – | – | – |
| C[C@]12Cc3nonc3C[C@@H]1CC[C@@H]1[C@@H]2CC[C@@]2(C)[C@H]1CC[C@]2(C)O | inactive | inactive | inactive | inactive | inactive | inactive | inactive | inactive | – | – | inactive | – | 7.5 µM (active) | 21.3 µM (active) | – | inactive | – | inactive | – |
| NNC(=O)c1ccccc1 | inactive | – | – | inactive | – | – | inactive | inactive | – | inactive | inactive | inactive | – | inactive | inactive | inactive | inactive | inactive | – |
| ClC(Cl)=C(c1ccc(Cl)cc1)c1ccc(Cl)cc1 | inactive | – | inactive | inactive | inactive | inactive and 38.9 µM (active) | inactive | – | inactive | 44.7 µM (active) | inactive | 54.9 µM (active) | 62.6 µM (active) | 56.3 µM (active) and 43.6 µM (active) | – | inactive | – | – | inactive |
| ClC1=C(Cl)C2(Cl)C3C(Cl)C(Cl)CC3C1(Cl)C2(Cl)Cl (centres undefined) | – | – | – | 61.6 µM (active) | – | 24.5 µM (active) and 17.4 µM (active) | 54.8 µM (active) and 49 µM (active) | – | 68.4 µM (active) | 24.5 µM (active) and 34.7 µM (active) | 49 µM (active) | 49 µM (active) | 27.2 µM (active) and 61.1 µM (active) | 21.8 µM (active) and 21.9 µM (active) | – | – | – | 48.8 µM (active) and 54.9 µM (active) | – |
| CS(=O)(=O)c1ccc(C(=O)C2C(=O)CCCC2=O)c([N+](=O)[O-])c1 | – | – | inactive | inactive | – | – | – | inactive | inactive | inactive | – | – | – | inactive | – | – | – | – | – |
